In PubChem BioAssay (Tox21):
Results filed as inconclusive are left out. Where a structure was tested more than once in an assay, its records may differ in their call. Active and inactive are the calls of the source. Unless noted, calls follow the shape of the dose curve; as a rule, active = well fitted curve in the direction sought with a large enough effect in the repeat runs; inconclusive = weak or mixed curves; inactive = no such curve, though single readings can be large; an effect the other way counts as inactive or inconclusive.

Legend:
[1] = qHTS assay to identify small molecule agonists of the androgen receptor (AR) signaling pathway in the presence of an antagonist - cell viability counter screen (AID 1259379);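 also: MDA-kb2 human breast cancer cells carrying an MMTV luciferase reporter; series mostly up to about 92 µM; nearly all actives have a fitted effect of over 25% in size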
Outline: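 Counter screen for cell viability run in parallel with the AR agonist-mode luciferase assay. MDA-kb2 cells were co-treated with nilutamide (3.0uM final) and compounds, then incubated 16 hr at 37C, and CellTiter-Fluor fluorescence was measured.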

[2] = qHTS assay to identify small molecule agonists of the estrogen receptor beta (ER-beta) signaling pathway - cell viability counter screen (AID 1259380); also: nearly all actives have a fitted effect of over 30% in size
Outline: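 In this qHTS counter screen, HEK293T cells carrying an ER-beta/UAS beta-lactamase reporter, grown in 2% charcoal-stripped FBS, received compound for 16 hr; ATP-based CellTiter-Glo luminescence was then read after 30 min at room temperature.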

[3] = qHTS assay to identify small molecule antagonists of the estrogen receptor beta (ER-beta) signaling pathway - cell viability counter screen (AID 1259382);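 also: HEK293T cells carrying ER-beta-UAS-bla reporter stimulated with estradiol; series mostly up to about 92 µM; nearly all actives have a fitted effect of over 55% in size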
Outline: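 HEK293T ER-beta-UAS-bla, 2% charcoal-stripped FBS; compounds + 1nM E2 16 hr 37C; CellTiter-Glo luminescence, 30 min RT.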

[4] = qHTS assay to identify small molecule agonists or antagonists of the thyroid stimulating hormone receptor (TSHR) signaling pathway - wild type cell line counter screen (AID 1259384; calls by dose curve)
Outline: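 Counter screen in untransfected Hek293: compounds (15-point titration, triplicate) plus phosphodiesterase inhibitor Ro20-1724 added after 18 h plating; 30 min RT. Intracellular cAMP via competitive d2/cryptate immunoassay, 1 h incubation.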

[5] = target: Thyrotropin receptor (Homo sapiens) (UniProt P16473); assay: qHTS assay to identify small molecule antagonists of the thyroid stimulating hormone receptor (TSHR) signaling pathway (AID 1259385; calls by dose curve; also: nearly all actives have a fitted effect of over 20% in size)
Outline: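 Antagonist mode: compound-treated TSHR-expressing HEK293 cells were stimulated with 1.5 ng/mL TSH (final) in presence of Ro20-1724 for 30 min at RT. HTRF cAMP detection after 1 h; each compound tested at 15 concentrations, triplicate.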

[6] = qHTS assay to identify small molecule agonists of the estrogen receptor alpha (ER-alpha) signaling pathway in the presence of an antagonist - cell viability counter screen (AID 1259386);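 also: series mostly up to about 92 µM; cells exposed to compounds for 22 h at 37 °C before the viability read; nearly all actives have a fitted effect of over 30% in size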
Outline: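 Steps: 5-day stripped-FBS culture; seed and incubate 24hr; add ICI-182,780 (10.0nM final); pin 15-point compound titration; incubate 22hr at 37C; add CellTiter-Fluor at 21hr; read fluorescence.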

[7] = target: Progesterone receptor (Homo sapiens) (UniProt P06401); assay: qHTS assay to identify small molecule agonists of the progesterone receptor (PR) signaling pathway (AID 1346784; calls by dose curve; also: nearly all actives have a fitted effect of over 30% in size)
Outline: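 PR-UAS-bla HEK 293T cells (beta-lactamase reporter under UAS) in 2% charcoal-stripped FBS, dosed with 23 nL compound after 6 hr, incubated 16hr at 37C. LiveBLAzer B/G FRET substrate added, fluorescence read after 2 hours.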

[8] = target: Progesterone receptor (Homo sapiens) (UniProt P06401); assay: qHTS assay to identify small molecule antagonists of the progesterone receptor (PR) signaling pathway (AID 1346795; active = well fitted inhibition curve with a large enough effect in the signal ratio in the repeat runs, not every such curve was filed as active; the % refers to the signal ratio)
Outline: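 PR-UAS-bla HEK293T cells with beta-lactamase reporter under UAS control, in 2% charcoal-stripped FBS, treated with compounds plus 1 nM promegestone (R5020, final) for 16 hr at 37C. Read-out: FRET beta-lactamase substrate fluorescence after 2 hr at room temperature.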

[9] = qHTS assay to identify small molecule antagonists of the progesterone receptor (PR) signaling pathway - cell viability counter screen (AID 1346798); also: series mostly up to about 92 µM; nearly all actives have a fitted effect of over 50% in size
Outline: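 PR-UAS-bla HEK293T cells, 3,000/well in 2% charcoal-stripped FBS medium, dosed with compounds plus R5020 agonist and incubated 16 h at 37C. Viability then measured in the same wells by CellTiter-Glo luminescence after 30 min at RT.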

[10] = qHTS assay to identify small molecule agonists of the progesterone receptor (PR) signaling pathway - cell viability counter screen (AID 1346799; calls by dose curve; also: nearly all actives have a fitted effect of over 45% in size)
Outline: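 Counter screen in the PR-UAS-bla HEK293T wells (2% charcoal-stripped FBS, 16 h compound exposure at 37 C) after the bla read. CellTiter-Glo added, 30 min at room temperature, luminescence read as cell viability.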

[11] = qHTS assay to identify small molecule antagonists of the TGF-beta/Smad signaling pathway - cell viability counter screen (AID 1346824); also: nearly all actives have a fitted effect of over 50% in size
Outline: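 Cytotoxicity counter-screen run in the same wells as the beta-lactamase Smad reporter read: CellTiter-Glo luminescence after 30 min at room temperature. HEK 293T SBE-bla cells had 5 hr compound exposure at 37 C with TGF-beta1 (0.25 ng/mL stock).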

[12] = qHTS assay to identify small molecule agonists of the TGF-beta/Smad signaling pathway - cell viability counter screen (AID 1346829); also: top concentration of the series differs between compounds; nearly all actives have a fitted effect of over 45% in size
Outline: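 Tox21 qHTS format: SBE-bla HEK 293T cells treated with DMSO-dissolved compounds for 5 hr; CellTiter-Glo luminescence after 30 min at room temperature.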

[13] = qHTS assay to identify small molecule agonists of the TGF-beta/Smad signaling pathway (AID 1346859; active = well fitted activation curve with a large enough effect in the signal ratio in the repeat runs, not every such curve was filed as active; the % refers to the signal ratio; also: series mostly up to about 77 µM)
Outline: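 SBE-bla HEK293T cells plated overnight, then compound exposure for 5 h at 37 C. Beta-lactamase reporter read with LiveBLAzer B/G FRET substrate after 2 h at room temperature, fluorescence at 405 nm excitation, 460/530 nm emission.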

[14] = target: Thyrotropin-releasing hormone receptor (Homo sapiens) (UniProt P34981); assay: qHTS assay to identify small molecule agonists of the thyrotropin-releasing hormone receptor (TRHR) signaling pathway (AID 1346891; calls by dose curve; also: series mostly up to about 58 µM)
Outline: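 HEK293 cells expressing TRHR plated 18 h at 37 C/5% CO2, calcium dye-loaded 2 h at 37 C, then compound added (agonist mode); kinetic calcium fluorescence read 3 min at 1 s intervals; 15 concentrations in triplicate.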

[15] = Human pregnane X receptor (PXR) small molecule agonists, qHTS cell viability counter screen (AID 1346977); also: nearly all actives have a fitted effect of over 50% in size; also: potency is read from the fitted curve at half-maximal effect
Outline: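 PXR-Luc HepG2 cells (2,000/well, 5% charcoal-stripped FBS) preincubated 5 hr, then exposed to compounds 24 hr at 37 C. Viability read in the same wells by CellTiter-Fluor fluorescence, reagent added at 23 hr, 1 hr incubation.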

[16] = Caspase-3/7 induction in HepG2 cells by small molecules, qHTS assay (AID 1346978); also: nearly all actives have a fitted effect of over 15% in size
Outline: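 Caspase-3/7 induction was measured by Caspase-Glo 3/7 luminescence (30 min, room temperature) after a 17 hr compound exposure of wild-type HepG2 cells seeded at 2,000 per well and pre-incubated 5 hr.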

[17] = Caspase-3/7 induction in CHO-K1 cells by small molecules, qHTS cell viability counter screen (AID 1346979); also: nearly all actives have a fitted effect of over 35% in size; also: potency is read from the fitted curve at half-maximal effect
Outline: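 Wild-type CHO-K1 cells (1,500/well) treated with compound after 5 h plating; after 16 h at 37C, viability read as CellTiter-Fluor fluorescence following 1 h reagent incubation, in the same wells as the caspase read.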

[18] = target: Estrogen receptor (Homo sapiens) (UniProt P03372); assay: qHTS assay to identify small molecule agonists of the estrogen receptor alpha (ER-alpha) signaling pathway in the presence of an antagonist (AID 1259383; calls by dose curve; also: nearly all actives have a fitted effect of over 15% in size; also: potency is read from the fitted curve at half-maximal effect; as to activation: top concentration of the series differs between compounds)
Outline: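 ER-alpha agonism measured under antagonist challenge: 10.0nM ICI-182,780 (final) plus compound, 15 concentrations, 22hr, VM7Luc4E2 ERE-luciferase cells. Read by luminescence.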

[19] = target: Thyrotropin-releasing hormone receptor (Homo sapiens) (UniProt P34981); assay: qHTS assay to identify small molecule antagonists of the thyrotropin-releasing hormone receptor (TRHR) signaling pathway (AID 1346877; active = well fitted inhibition curve with a large enough effect in the repeat runs, not every such curve was filed as active; also: series mostly up to about 51 µM)
Outline: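 Human TRHR in HEK293 cells; inhibition of the intracellular calcium rise triggered by 1 nM TRH was followed by fluorescence over 3 min. Compounds were run at 15 concentrations, three replicates each.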

Measured: Potency

Chain of Thyrotropin receptor (Homo sapiens) (P16473 whole entry, looked up): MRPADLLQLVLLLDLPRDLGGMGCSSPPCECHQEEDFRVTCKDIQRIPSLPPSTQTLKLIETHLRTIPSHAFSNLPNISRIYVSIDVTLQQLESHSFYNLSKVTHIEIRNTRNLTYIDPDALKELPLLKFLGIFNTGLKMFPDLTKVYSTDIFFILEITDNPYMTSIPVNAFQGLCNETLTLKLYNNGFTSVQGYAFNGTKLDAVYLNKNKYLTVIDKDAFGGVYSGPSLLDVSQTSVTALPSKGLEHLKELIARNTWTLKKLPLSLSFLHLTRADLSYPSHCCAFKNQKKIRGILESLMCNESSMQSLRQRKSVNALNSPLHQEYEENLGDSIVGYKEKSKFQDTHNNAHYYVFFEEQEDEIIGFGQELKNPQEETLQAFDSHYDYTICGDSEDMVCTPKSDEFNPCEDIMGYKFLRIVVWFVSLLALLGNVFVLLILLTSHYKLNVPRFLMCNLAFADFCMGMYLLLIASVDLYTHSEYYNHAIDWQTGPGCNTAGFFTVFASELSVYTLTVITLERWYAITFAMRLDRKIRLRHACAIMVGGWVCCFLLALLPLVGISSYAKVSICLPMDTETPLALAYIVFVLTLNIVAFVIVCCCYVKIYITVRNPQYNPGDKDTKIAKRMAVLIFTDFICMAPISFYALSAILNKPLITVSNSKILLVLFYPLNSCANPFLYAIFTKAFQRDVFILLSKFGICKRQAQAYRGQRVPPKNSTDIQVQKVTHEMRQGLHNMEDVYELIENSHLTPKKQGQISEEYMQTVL
Chain of Thyrotropin-releasing hormone receptor (Homo sapiens) (P34981 whole entry, looked up): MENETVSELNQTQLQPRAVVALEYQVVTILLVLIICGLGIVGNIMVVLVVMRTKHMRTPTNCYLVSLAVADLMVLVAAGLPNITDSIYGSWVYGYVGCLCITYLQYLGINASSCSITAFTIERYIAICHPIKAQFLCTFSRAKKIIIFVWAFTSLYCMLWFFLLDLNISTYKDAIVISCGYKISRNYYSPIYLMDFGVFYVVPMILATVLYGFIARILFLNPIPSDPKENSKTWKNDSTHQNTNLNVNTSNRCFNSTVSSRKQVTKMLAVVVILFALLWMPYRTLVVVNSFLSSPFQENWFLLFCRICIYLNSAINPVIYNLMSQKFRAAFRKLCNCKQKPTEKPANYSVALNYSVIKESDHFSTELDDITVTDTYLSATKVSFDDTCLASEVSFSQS
Chain of Progesterone receptor (Homo sapiens) (P06401 whole entry, looked up): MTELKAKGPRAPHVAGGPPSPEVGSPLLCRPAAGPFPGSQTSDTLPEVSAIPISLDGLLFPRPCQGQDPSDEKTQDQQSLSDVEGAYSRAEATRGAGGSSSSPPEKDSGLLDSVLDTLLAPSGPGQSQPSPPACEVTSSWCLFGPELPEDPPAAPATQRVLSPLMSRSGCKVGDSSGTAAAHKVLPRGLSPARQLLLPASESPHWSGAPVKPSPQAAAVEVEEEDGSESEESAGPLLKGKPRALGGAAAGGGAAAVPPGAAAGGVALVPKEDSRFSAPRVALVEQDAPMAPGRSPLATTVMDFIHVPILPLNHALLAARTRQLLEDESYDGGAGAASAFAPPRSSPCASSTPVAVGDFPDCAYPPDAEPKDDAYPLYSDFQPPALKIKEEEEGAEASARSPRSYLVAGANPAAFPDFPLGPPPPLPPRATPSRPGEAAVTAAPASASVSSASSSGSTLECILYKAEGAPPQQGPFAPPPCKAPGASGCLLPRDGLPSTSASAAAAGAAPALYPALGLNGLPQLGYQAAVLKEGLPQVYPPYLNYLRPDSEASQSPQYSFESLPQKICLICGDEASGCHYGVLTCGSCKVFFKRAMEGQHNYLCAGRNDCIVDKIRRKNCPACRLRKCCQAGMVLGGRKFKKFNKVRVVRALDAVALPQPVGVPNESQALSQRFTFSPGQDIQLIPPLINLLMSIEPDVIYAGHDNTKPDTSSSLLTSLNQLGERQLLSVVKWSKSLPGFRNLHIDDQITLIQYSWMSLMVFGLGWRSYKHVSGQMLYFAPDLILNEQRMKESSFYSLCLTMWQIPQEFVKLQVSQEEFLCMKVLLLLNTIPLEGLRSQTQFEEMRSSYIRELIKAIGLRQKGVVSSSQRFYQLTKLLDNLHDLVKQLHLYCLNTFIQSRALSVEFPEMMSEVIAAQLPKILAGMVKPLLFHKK
Chain of Estrogen receptor (Homo sapiens) (P03372 whole entry, looked up): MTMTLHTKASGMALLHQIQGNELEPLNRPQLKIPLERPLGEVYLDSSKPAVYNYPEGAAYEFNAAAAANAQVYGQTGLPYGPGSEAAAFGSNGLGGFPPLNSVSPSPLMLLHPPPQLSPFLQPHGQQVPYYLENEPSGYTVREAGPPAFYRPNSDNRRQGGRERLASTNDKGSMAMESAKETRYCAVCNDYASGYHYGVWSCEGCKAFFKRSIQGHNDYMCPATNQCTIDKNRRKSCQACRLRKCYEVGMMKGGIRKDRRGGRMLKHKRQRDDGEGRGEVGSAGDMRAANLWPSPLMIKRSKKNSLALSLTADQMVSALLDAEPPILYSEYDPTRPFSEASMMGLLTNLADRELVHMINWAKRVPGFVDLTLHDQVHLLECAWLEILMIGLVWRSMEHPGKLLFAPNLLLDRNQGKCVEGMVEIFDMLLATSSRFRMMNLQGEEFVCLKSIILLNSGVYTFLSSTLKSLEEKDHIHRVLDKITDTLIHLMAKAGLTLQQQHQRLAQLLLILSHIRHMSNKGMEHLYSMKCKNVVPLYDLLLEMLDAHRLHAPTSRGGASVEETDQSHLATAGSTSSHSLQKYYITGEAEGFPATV

Cc1cc(Cl)ccc1O
not listed: [18] | [19]
inactive: all other assays above

c1ccc2c(c1)oc1ccccc12
not listed: [18] | [19]
inactive: all other assays above

CC(C)NC(=O)N1CC(=O)N(c2cc(Cl)cc(Cl)c2)C1=O
50.1 µM (active) and inactive: [15]
19.3 µM (active) and inactive: [17]
not listed: [2] | [8]
inactive: all other assays above

CCOP(=S)(OCC)SCCSCC
not listed: [8] | [11] | [18]
inactive: all other assays above

O=S(=O)(c1ccc(O)cc1)c1ccc(O)cc1
active: [18] 54.5 µM
not listed: [4] | [5] | [19]
inactive: all other assays above

c1ccc2c(c1)Oc1ccccc1O2
not listed: [14] | [18] | [19]
inactive: all other assays above

C[C@]12CC[C@H]3[C@@H](CC[C@@]45O[C@@H]4C(O)=C(C#N)C[C@]35C)[C@@H]1CC[C@@H]2O
not listed: [8] | [13] | [14] | [18] | [19]
inactive: all other assays above

CC(NC(C)(C)C)C(=O)c1cccc(Cl)c1 (centres undefined)
not listed: [2] | [4] | [5] | [18] | [19]
inactive: all other assays above

CC(C)C#N
not listed: [18]
inactive: all other assays above

O=C(O)c1ccccn1
not listed: [4] | [5] | [8] | [14] | [19]
inactive: all other assays above

C#CC(C)(C)NC(=O)c1cc(Cl)cc(Cl)c1
not listed: [8] | [18] | [19]
inactive: all other assays above

NCC(O)c1ccc(O)cc1 (centres undefined)
not listed: [18] | [19]
inactive: all other assays above

CN(C)[C@@H]1C(=O)C(C(N)=O)=C(O)[C@@]2(O)C(=O)C3=C(O)c4c(O)cccc4[C@@](C)(O)[C@H]3C[C@@H]12
not listed: [8] | [18]
inactive: all other assays above

OCCN(CCO)CCO
not listed: [8] | [14] | [18] | [19]
inactive: all other assays above

OC(O)C(Cl)(Cl)Cl
not listed: [8] | [18]
inactive: all other assays above

CCC(C)(CC)c1cc(NC(=O)c2c(OC)cccc2OC)on1
not listed: [4] | [5] | [8] | [9] | [17] | [18]
inactive: all other assays above
